mHTT CaM bind: disrupts binding of mutant huntingtin to calmodulin; P42858; AlphaScreen His-mHTT/GST-CaM binding, luminescence; inhibition, % at 15 µM; hit rate 3.6% among 190,000; AID 1671202
Pf apPOL inh: Pf-apPOL DNA polymerase inhibition; Recombinant Pf-apPOL, molecular beacon fluorescence, 1.5 h; AID 1794808; inhibition, % at 10 µM; hit rate 0.25% among 210,000
Each line names hits and unclear results; the compound was inactive in the other large screens. Many of the other results were omitted from the sample, so hits are more common in it than they were. Rule as the data show it: active = inhibition above about 50%; inactive = the rest.

CSc1nc(N)nc(SCC(N)=O)c1C#N	none
Cc1nn(Cc2ccc(Cl)c(Cl)c2)c(C)c1NC(=O)c1cc(-c2ccco2)on1	mHTT CaM bind 57.0
O=C(NC1CC1)C1CCN(S(=O)(=O)c2ccc3[nH]c4c(c3c2)CCCCC4)CC1	none
COc1cccc(NC(=O)CSc2nnc(Cc3ccccc3)n2C)c1	mHTT CaM bind 73
COc1ccccc1CNC(=O)Cc1nc2nc(C)c(Cc3cccc(Cl)c3)c(C)n2n1	mHTT CaM bind 57
COc1ccc(Cl)cc1NC(=O)N1CC2CCCN2c2ccccc21 (centres undefined)	mHTT CaM bind 74.4
COc1ccccc1CC(=O)N1CCC(c2nc3ccncc3n2C(C)C)C1 (centres undefined)	none
CC(C)NC(=O)c1nc2ccccn2c1-c1ccc(F)cc1	none
O=S(=O)(Cc1nc(-c2cccc(Br)c2)no1)c1ccccc1	none
Cc1nc2cc(NC(=O)Cc3csc(NC(=O)C4CCCC4)n3)ccc2s1	none
COc1ccccc1N1CCN(C(=O)COc2ccc(Br)cc2C)CC1	none
Cc1cc(O)c2c(c1)OC(=Cc1ccc(F)cc1)C2=O	none
Cn1c2c(c(=O)[nH]c1=O)C(c1ccc(O)cc1)C1=C(N2)c2ccccc2C1=O (centres undefined)	none
O=C(Nc1nc(-c2ccc(Cl)cc2)cs1)c1cncc(Br)c1	mHTT CaM bind 53.4
CCc1cccc2c3c([nH]c12)CCC(NC(=O)C(C)CC)C3 (centres undefined)	none
CCCCc1ccc(C2C(C#N)=C(N)SC(N)=C2C#N)s1	mHTT CaM bind 55
O=C(CC1(O)C(=O)N(CCc2ccccc2)c2ccccc21)c1cccs1 (centres undefined)	none
COCCn1cc2c3c(cccc31)CN(C(=O)c1ccccc1Cl)CC2	none
COc1ccccc1NC1=C(Cl)C(=O)c2ccccc2C1=O	none (no result: mHTT CaM bind)
COc1cccc(-c2nc(C3CCN(C(=O)c4ccc(C)cc4C)CC3)no2)c1	none
CCOc1ccc(N=C2C(=O)N(CN3CCCC(C)C3)c3ccccc32)cc1 (centres undefined)	none
C[C@@]12CCC=C[C@H]1[C@H](c1cccc([N+](=O)[O-])c1)N(Cc1ccccc1)C2=O	none
COc1ccc(OC)c(NC(=O)c2c(NCc3ccncc3)sc3c2CCCC3)c1	mHTT CaM bind 70
COC(=O)c1cnc2nc(C)ccc2c1Nc1ccc(Cl)cc1F	none
COc1ccc(-c2cc3n(n2)CCCN(C(=O)c2cc4ccccc4[nH]2)C3)cc1	none
CCN1C(=O)CCC2(CN(C)S(=O)(=O)c3cccs3)CCCC12 (centres undefined)	none
O=C(COc1ccc(F)cc1)N1CCC(n2nc(-c3ccsc3)ccc2=O)CC1	mHTT CaM bind 92
O=C1/C(=C/c2cc(Br)cc([N+](=O)[O-])c2O)Sc2ccccc21	none
S=c1oc2ccccc2n1Cn1c(=S)oc2ccccc21	none (no result: Pf apPOL inh)
N#CC1=C(N)Oc2c(C=Nc3ccccc3)ccc(O)c2C1c1ccccc1[N+](=O)[O-] (centres undefined)	mHTT CaM bind 100
COc1cccc(C2=NC(C)(C)NC(c3cc(Cl)ccc3O)C2)c1 (centres undefined)	mHTT CaM bind 100
COCCN1COc2ccc3c(=O)c(-c4ccccc4OC)c(C)oc3c2C1	none
O=C(CNCCN1CCOCC1)Nc1sc2c(c1C(=O)Nc1ccccc1)CCC2	mHTT CaM bind 89
O=C1OC(c2ccc(Cl)cc2)=C/C1=C\c1ccccc1	none
O=C1OCC2=C1C(c1ccc(F)cc1)Sc1ccccc1N2 (centres undefined)	none
[N-]=[N+]=N[C@@H](CCN1CC[C@H](NC(=O)OCc2ccccc2)CCC1=O)c1ccccc1	none
COc1ccc(C(=O)C=C(C(=O)c2ccccc2)c2ccccc2)cc1CN1CCOCC1	none (no result: mHTT CaM bind)
O=C(NCc1ccccc1)c1cccc(N2CCNC(c3ccccc3)C2)n1 (centres undefined)	none
Nc1cc(=O)[nH]c(=S)n1C1CC1	none (no result: Pf apPOL inh)
Clc1cccc(C2Nc3cccc4cccc(c34)N2)c1	mHTT CaM bind 82.5 (no result: Pf apPOL inh)
CCOc1ccc(N(C(C)C(=O)Nc2ccc(Cl)cc2)S(C)(=O)=O)cc1 (centres undefined)	none
O=[N+]([O-])c1cc(F)c(N2CCOCC2)cc1N1CCCCC1	none
COc1ccc(C2/C=C\CN(C(=O)Nc3ccccc3-c3ccccc3)CC(=O)N2Cc2ccc(F)cc2)cc1 (centres undefined)	mHTT CaM bind 60
CCC(=O)Nc1nc(-c2ccc(F)cc2)cs1	none
O=C(NCc1ccc(N2CCCCC2)nc1)c1ccc(F)cc1	none
O=C(Nc1ccc(N2CCCN(C(=O)c3ccccc3)CC2)nc1)c1ccccc1F	none
O=C(CCc1ccccc1)N1CCCC1c1cccc(F)c1 (centres undefined)	none
Cc1cc(C)cc(N=C2NC(=O)/C(=C/c3ccco3)S2)c1	mHTT CaM bind 79
COc1cc(C=Nc2c(-c3ccc(O)c(OC)c3)nc3ccccn23)ccc1O	mHTT CaM bind 60.0
O=C1C(N2CCOCC2)=CC(=NS(=O)(=O)c2ccc(Cl)cc2)c2ccccc21	mHTT CaM bind 64.0
COCCCNC(=O)C1CCN(C(=O)c2cccnc2-c2ccccc2C)CC1	none
COc1ccc(N=Cc2ccc(O)c3c2OC(N)=C(C#N)C3c2cccc([N+](=O)[O-])c2)cc1 (centres undefined)	mHTT CaM bind 99
CC(C)(C)NC(=O)C1CC(c2ccccc2F)=NO1 (centres undefined)	none
Cc1cc(F)c(F)c(C(=O)N2CCCC2)c1Cl	none
CCOC(C)Oc1ccc(Br)cc1 (centres undefined)	none (no result: Pf apPOL inh)
